In PubChem BioAssay AID1224855 (National Center for Advancing Translational Sciences (NCATS), 2016) one finds Potency data, which are given here for 28 molecules.

SMILES strings stand for the structures. Records with an inconclusive call do not appear. Active and inactive are the calls of the source. The call rests on the fitted dose curve; in most records, active means well fitted inhibition curve with a large enough effect; inconclusive means small, poorly fitted or top-dose-only effect; inactive means no such curve, though single readings can be large or run the other way.

A short description of the assay: Confirmation assay for measurement of the activity of small molecule inhibitors on Zika virus induced Caspase-3 activity in human iPSC derived neural progenitor cells (hNPCs). The conditions noted are these: hNPC ZIKV-induced caspase-3/7, Caspase-Glo luminescence, 6 h; series mostly up to 46.1 µM. An outline of the steps:
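Measured: drop in caspase-3/7 luminescence from ZIKV-infected hNPCs. Conditions were 1 h compound pretreatment, infection at 2 FFU/cell, 6 h at 37 C with 5% CO2, then 30 min reagent incubation at room temperature.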
As to `Cc1csc(NC(=O)c2sc3nc4c(c(C(F)(F)F)c3c2N)CCC4)n1`, the Potency was 15.5 µM (active).
`N#CC1(c2ccc(NC(=O)c3cccnc3NCc3ccncc3)cc2)CCCC1`: the Potency result was “inactive”.
Consider `Cc1c(N)c(=O)n(-c2ccccc2)n1C`, for which the Potency entry was “inactive”.
Take `O=C(O)[C@H](CC(=O)N1C[C@@H]2CCCC[C@H]2C1)Cc1ccccc1`: the Potency result was “inactive”.
Take `COc1ccc(C=CC(=O)Nc2ccccc2C(=O)O)cc1OC`: the Potency is 17.3 µM (active).
With `Clc1ccccc1-c1nc(-c2ccncc2)no1`, the Potency is 4.35 µM (active).
On to `COc1ccc2nc(NC(=O)Nc3ccccc3)sc2c1`, for which the Potency is 8.69 µM (active).
Regarding `Cc1ccc(C(=O)c2ccc(CC(=O)O)n2C)cc1`, the Potency entry was “inactive”.
On to `Cc1c(NC(=O)c2ccc(C(C)(C)C)cc2)cccc1-c1cn(C)c(=O)c(Nc2ccc(C(=O)N3CCOCC3)cc2)n1`, for which the Potency entry was “inactive”.
On to `O=C(C=CC=Cc1ccc2c(c1)OCO2)N1CCCCC1`, for which the Potency was 13.8 µM (active).
On to `CN1CC(=O)N/C1=N/C(=O)Nc1cccc(Cl)c1`, for which the Potency was 4.35 µM (active).
In the case of `CC1(C)Cc2c(sc(NC(=S)NC(=O)c3ccccc3)c2C(=O)O)CO1` it was “inactive”.
In the case of `CC1=C(CO)C(=O)O[C@@H]([C@@H](C)[C@H]2CC[C@H]3[C@@H]4C[C@H]5O[C@]56[C@@H](O)C=CC(=O)[C@]6(C)[C@@H]4CC[C@]23C)C1` it was “inactive”; in that of `COc1cccc(-c2cc(=O)c3ccccc3o2)c1N`, 4.89 µM (active); in that of `O=C(Nc1ncc([N+](=O)[O-])s1)c1cccs1`, 1.23 µM (active).
For the molecule `C/C(=N\O)c1ccc(OCC(=O)N2CCCCC2)cc1`, the Potency is 7.74 µM (active).
Regarding `COc1ccnc2c1CCCCC2S(=O)c1nc2ccccc2[nH]1` (stereo not drawn), the Potency result was “inactive”.
The result for `O=C(c1ccccc1)c1ccc2n1CCC2C(=O)O` (stereo not drawn) reads 13.8 µM (active).
In the case of `CC(=O)Oc1ccccc1C(=O)Nc1ncc([N+](=O)[O-])s1` it was 1 µM (active); in that of `O=C(Oc1ccccc1)c1cccc(C(=O)Oc2ccccc2)c1`, 3.98 µM (active).
In the case of `O=C(O)Cc1ccc(-c2ccccc2)cc1` it was “inactive”; in that of `CCCS(=O)c1ccc2nc(NC(=O)OC)[nH]c2c1` (stereo not drawn), 8.69 µM (active).
For `CC(C(=O)O)c1ccc(-c2ccccc2)c(F)c1` (stereo not drawn), the Potency result is “inactive”.
As for `O=C(/C=C/c1ccc(O)cc1)c1ccc(O)cc1O`, the Potency is 1.73 µM (active).
In the case of `CN(C)c1cc(NC(=O)CNC(C)(C)C)c(O)c2c1C[C@@H]1C[C@H]3[C@H](N(C)C)C(=O)C(C(N)=O)=C(O)[C@@]3(O)C(=O)C1=C2O` it was “inactive”; in that of `N[C@H](CSC(c1ccccc1)(c1ccccc1)c1ccccc1)C(=O)O`, “inactive”.
`Oc1ccc(/C=C/c2cc(O)cc(O)c2)cc1`: the Potency was 6.15 µM (active).
On to `Cc1oncc1C(=O)Nc1ccc(C(F)(F)F)cc1`, for which the Potency was 1.38 µM (active).
